The results in this text go back to PubChem BioAssay AID504862 (Sanford-Burnham Center for Chemical Genomics, 2011).

In general, inhibition refers to the relative decrease from the control value, in per cent.

SMILES strings stand for the structures. The list shows a part of the results. Activity calls are given as the source filed them.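 Rule for the calls: active = average inhibition reaching 50% or more with the compound at 20 µM; inactive = the rest.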

The assay has as its system diaphorase (Clostridium kluyveri). Description: C. kluyveri diaphorase inhibition, resazurin coupling – biochemical, fluorescence intensity, 10 µM NADPH, counter-screen for P. falciparum G6PD inhibitor project, confirmation (AID 504862).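 Note: resorufin red fluorescence formed as diaphorase reduces resazurin using NADPH; 0% = DMSO with enzyme and 100% = DMSO without enzyme.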 To be noted: diaphorase-coupled resazurin reduction, NADPH 10 uM, at 20 µM, hits give high values. In general terms: The colour change of resazurin is a common sign of viable cells or microbes.
Turning to `COc1cccc(C(=O)Nc2nnc(S(=O)(=O)N3CCOCC3)s2)c1`, the inhibition was 69.5% (active).

For the compound `O=C(NC1=CC(=O)c2ccccc2C1=O)c1ccccc1`, the inhibition is 48.7% (inactive). On to `Cc1cccc(C(=O)Nc2nnc(S(=O)(=O)N3CCCCCC3)s2)c1`, for which the inhibition is 46.7% (inactive). Next, `COc1cccc(C(=O)Nc2nnc(S(=O)(=O)N3CCCCC3)s2)c1`: 72.7% (active); `COc1ccc(OCc2nnc3n2N=C(c2ccccc2)C(CC(=O)O)S3)cc1` (stereo unspecified): -3.99% (inactive). For `COc1ccc(CCn2c(NN=C3CCCC3)nc3c2c(=O)[nH]c(=O)n3C)cc1`, the inhibition was 7.63% (inactive). With `COc1ccc2c(c1)c(=Cc1ccc(N(C)C)cc1)c1cc(-c3ccccc3)[n+](C)n12`, the inhibition is 17.5% (inactive). On to `COc1cccc(C(=O)Nc2nnc(S(=O)(=O)N(C)c3ccccc3)s2)c1`, for which the inhibition is 89.1% (active). Consider `Cc1ccnc(-n2sc3ccccc3c2=O)n1`, for which the inhibition was -36% (inactive). As to `Cc1ccc(NC(=O)Cn2sc3ccccc3c2=O)cc1`, the inhibition is 0.47% (inactive).

Consider `O=C1C=CC(=O)N1c1ccc(N2CCCCC2)cc1`, for which the inhibition was -20% (inactive).

Consider `O=C1/C(=C\c2ccc([N+](=O)[O-])cc2)CS(=O)(=O)C/C1=C/c1ccc([N+](=O)[O-])cc1`, for which the inhibition is -19.8% (inactive). Regarding `O=C(Nc1nnc(S(=O)(=O)N2CCCCCC2)s1)c1cccc(Br)c1`, the inhibition was 52.1% (active). Take `CC(C)(C)NC(=O)COc1ccc(CNc2ccc3[nH]c(=O)[nH]c3c2)cc1`: the inhibition was 27.4% (inactive).

For `OCCN1CCN(C(=S)c2ccc(-c3ccccc3)cc2)CC1`, the inhibition is -9.62% (inactive). Take `CCOC(=O)C1=C(c2ccc(OC)cc2)C(=O)c2ccccc2C1=O`: the inhibition was 84.4% (active). Next, `O=c1[nH]c2ccccc2n2c(-c3ccccc3)nnc12`: 37.2% (inactive); `c1ccc(-c2cn3c(n2)CCc2ccc4cccnc4c2-3)cc1`: 10.4% (inactive); `C=CCc1ccccc1OCC(=O)N/N=C/c1ccccc1OCC`: 43.3% (inactive). Turning to `O=C(Nc1nc(-c2ccncc2)cs1)C1COc2ccccc2O1` (stereo unspecified), the inhibition is -37.4% (inactive). On to `O=C(CN1CCN(c2ccc(O)cc2)CC1)Nc1cc(S(=O)(=O)N2CCOCC2)ccc1Cl`, for which the inhibition was -6.79% (inactive). Next, `Cc1ccc(/C=C/C(=O)Nc2ccc([N+](=O)[O-])c(NC(=O)/C=C/c3ccc(C)o3)c2)o1`: -11.9% (inactive); `CCSc1nnc(NC(=O)c2ccc(C)cc2)s1`: 61.9% (active). Next, `O=C(Nc1nnc(S(=O)(=O)N2CCOCC2)s1)c1cccc(Br)c1`: 56.5% (active); `COc1c(O)ccc2c1CN1CCc3cc4c(cc3C1C2)OCO4` (stereo unspecified): 12.4% (inactive).

In the case of `CCN(CC)c1ccc2oc(=O)c(C)nc2c1`, the inhibition was 87.7% (active). The figure for `CCN1CCCC1CNC(=O)c1ccc2c(c1)NC(=O)/C(=C\c1ccccc1F)S2` (stereo unspecified) is -2.12% (inactive).

As for `Cn1c(-c2sccc2OCc2cccc(C(F)(F)F)c2)n[nH]c1=S`, the inhibition is 4.08% (inactive). As for `CCOc1ccccc1/C=N/NC(=O)CNC(=O)COc1ccccc1`, the inhibition was 96.9% (active). Next, `O=[N+]([O-])c1c(NCCO)cc(Sc2nc3ccccc3s2)c2nonc12`: -9.49% (inactive); `COc1ccc(CC(=O)NCC(=O)N/N=C/c2cc(Br)ccc2OC)cc1`: 87.8% (active).
